# Where two headings read alike, the source gives them in different places.
# Experiments:
# [1] = system: CAMKK2; design: species or system human, MV4-11 + K-562 + COLO205 + SK-N-BE2 + OVCAR-8; settings: read-out: apparent Kd, compound concentrations: 100 nM and 1000 nM (sheet 'Samples'), n = 1
# [2] = system: EGFR; design: species or system human, MV4-11 + K-562 + COLO205 + SK-N-BE2 + OVCAR-8; settings: read-out: apparent Kd; compound concentrations: 100 nM and 1000 nM (sheet 'Samples'), CATDS: 0.86194262245046105; n = 1
# [3] = system: CLK1; design: species or system human, MV4-11 + K-562 + COLO205 + SK-N-BE2 + OVCAR-8; settings: read-out: apparent Kd; compound concentrations: 100 nM and 1000 nM (sheet 'Samples'), CATDS: 5.1220055062038403E-2; n = 1
# [4] = system: CLK4; design: species or system human, MV4-11 + K-562 + COLO205 + SK-N-BE2 + OVCAR-8; settings: read-out: apparent Kd; compound concentrations: 100 nM and 1000 nM (sheet 'Samples'), CATDS: 6.3001679315381406E-2; n = 1
# [5] = system: CSNK1D; design: species or system human, MV4-11 + K-562 + COLO205 + SK-N-BE2 + OVCAR-8; settings: read-out: apparent Kd; compound concentrations: 100 nM and 1000 nM (sheet 'Samples'), CATDS: 3.1213203175664998E-2; n = 1
# [6] = system: EIF2AK1; design: species or system human, MV4-11 + K-562 + COLO205 + SK-N-BE2 + OVCAR-8; settings: read-out: apparent Kd; compound concentrations: 100 nM and 1000 nM (sheet 'Samples'), CATDS: 3.5611911741364403E-2; n = 1
# [7] = system: FER; design: species or system human, MV4-11 + K-562 + COLO205 + SK-N-BE2 + OVCAR-8; settings: read-out: apparent Kd; compound concentrations: 100 nM and 1000 nM (sheet 'Samples'), CATDS: 4.34234720684002E-2; n = 1
# [8] = system: GAK; design: species or system human, MV4-11 + K-562 + COLO205 + SK-N-BE2 + OVCAR-8; settings: read-out: apparent Kd; compound concentrations: 100 nM and 1000 nM (sheet 'Samples'), CATDS: 0.16140378921040499; n = 1
# [9] = system: IGF1R; design: species or system human, MV4-11 + K-562 + COLO205 + SK-N-BE2 + OVCAR-8; settings: read-out: apparent Kd; compound concentrations: 100 nM and 1000 nM (sheet 'Samples'), CATDS: 3.6183356665864301E-2; n = 1
# [10] = system: INSR; design: species or system human, MV4-11 + K-562 + COLO205 + SK-N-BE2 + OVCAR-8; settings: read-out: apparent Kd; compound concentrations: 100 nM and 1000 nM (sheet 'Samples'), CATDS: 4.1283599015515197E-2; n = 1
# [11] = system: MAPK10; design: species or system human, MV4-11 + K-562 + COLO205 + SK-N-BE2 + OVCAR-8; settings: read-out: apparent Kd; compound concentrations: 100 nM and 1000 nM (sheet 'Samples'), CATDS: 0.121038756107581; n = 1
# [12] = system: MAPK8; design: species or system human, MV4-11 + K-562 + COLO205 + SK-N-BE2 + OVCAR-8; settings: read-out: apparent Kd; compound concentrations: 100 nM and 1000 nM (sheet 'Samples'), CATDS: 0.11476451358793401; n = 1
# [13] = system: MAPK9; design: species or system human, MV4-11 + K-562 + COLO205 + SK-N-BE2 + OVCAR-8; settings: read-out: apparent Kd; compound concentrations: 100 nM and 1000 nM (sheet 'Samples'), CATDS: 6.9052364835720206E-2; n = 1
# [14] = system: NUAK1; design: species or system human, MV4-11 + K-562 + COLO205 + SK-N-BE2 + OVCAR-8; settings: read-out: apparent Kd; compound concentrations: 100 nM and 1000 nM (sheet 'Samples'), CATDS: 3.4302390396245802E-2; n = 1
# [15] = system: PRKD2; design: species or system human, MV4-11 + K-562 + COLO205 + SK-N-BE2 + OVCAR-8; settings: read-out: apparent Kd; compound concentrations: 100 nM and 1000 nM (sheet 'Samples'), CATDS: 3.5974174305942498E-2; n = 1
# [16] = system: PRKD3; design: species or system human, MV4-11 + K-562 + COLO205 + SK-N-BE2 + OVCAR-8; settings: read-out: apparent Kd; compound concentrations: 100 nM and 1000 nM (sheet 'Samples'), CATDS: 3.1846341330559601E-2; n = 1
# [17] = system: PTK2B; design: species or system human, MV4-11 + K-562 + COLO205 + SK-N-BE2 + OVCAR-8; settings: read-out: apparent Kd; compound concentrations: 100 nM and 1000 nM (sheet 'Samples'), CATDS: 8.6310597132222E-2; n = 1
# [18] = system: PTK2; design: species or system human, MV4-11 + K-562 + COLO205 + SK-N-BE2 + OVCAR-8; settings: read-out: apparent Kd; compound concentrations: 100 nM and 1000 nM (sheet 'Samples'), CATDS: 5.1603916843062203E-2; n = 1
# [19] = biological target: Q6ZSR9 (human, UniProt Q6ZSR9); design: species or system MV4-11 + K-562 + COLO205 + SK-N-BE2 + OVCAR-8; settings: read-out: apparent Kd; compound concentrations: 100 nM and 1000 nM (sheet 'Samples'), CATDS: 3.1507778196600798E-2; n = 1
# [20] = system: RPS6KA1; design: species or system human, MV4-11 + K-562 + COLO205 + SK-N-BE2 + OVCAR-8; settings: read-out: apparent Kd; compound concentrations: 100 nM and 1000 nM (sheet 'Samples'), CATDS: 3.19128363140119E-2; n = 1
# [21] = system: TNK1; design: species or system human, MV4-11 + K-562 + COLO205 + SK-N-BE2 + OVCAR-8; settings: read-out: apparent Kd; compound concentrations: 100 nM and 1000 nM (sheet 'Samples'), CATDS: 0.144330390511521; n = 1
# [22] = system: TTK; design: species or system human, MV4-11 + K-562 + COLO205 + SK-N-BE2 + OVCAR-8; settings: read-out: apparent Kd; compound concentrations: 100 nM and 1000 nM (sheet 'Samples'), CATDS: 8.7899385258393206E-2; n = 1
# Sequence of Q6ZSR9 (Q6ZSR9 whole entry, looked up): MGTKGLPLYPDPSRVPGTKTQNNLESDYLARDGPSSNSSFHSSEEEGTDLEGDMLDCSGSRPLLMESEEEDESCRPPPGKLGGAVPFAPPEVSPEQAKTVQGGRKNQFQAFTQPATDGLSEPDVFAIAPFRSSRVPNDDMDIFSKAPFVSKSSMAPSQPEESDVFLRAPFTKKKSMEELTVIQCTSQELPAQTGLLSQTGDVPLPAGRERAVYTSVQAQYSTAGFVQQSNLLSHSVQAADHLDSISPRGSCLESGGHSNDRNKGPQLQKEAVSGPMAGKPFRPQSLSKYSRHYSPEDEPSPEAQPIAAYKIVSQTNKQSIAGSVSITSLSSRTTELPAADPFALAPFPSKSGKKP
compound,measurement,setting,value
CN(C)C(=O)O[C@H]1CN[C@H](C#Cc2cc3ncnc(Nc4ccc(OCc5cccc(F)c5)c(Cl)c4)c3s2)C1 [GSK182497A],potency estimated from few doses,[1]; CATDS: 0.352133758471873,2010 nM
same,potency estimated from few doses,[2],175 nM
COc1cc(N2CCN(C(C)C)CC2)ccc1Nc1nc(Nc2ccc(F)cc2C(N)=O)c2cc[nH]c2n1 [GSK1220512A],potency estimated from few doses,[1]; CATDS: 3.10077731514018E-2,2210 nM
same,potency estimated from few doses,[3],361 nM
same,potency estimated from few doses,[4],213 nM
same,potency estimated from few doses,[5],2140 nM
same,potency estimated from few doses,[6],1180 nM
same,potency estimated from few doses,[7],587 nM
same,potency estimated from few doses,[8],38 nM
same,potency estimated from few doses,[9],1110 nM
same,potency estimated from few doses,[10],691 nM
same,potency estimated from few doses,[11],59.2 nM
same,potency estimated from few doses,[12],64.7 nM
same,potency estimated from few doses,[13],172 nM
same,potency estimated from few doses,[14],1380 nM
same,potency estimated from few doses,[15],1130 nM
same,potency estimated from few doses,[16],1930 nM
same,potency estimated from few doses,[17],108 nM
same,potency estimated from few doses,[18],354 nM
same,potency estimated from few doses,[19],2040 nM
same,potency estimated from few doses,[20],1910 nM
same,potency estimated from few doses,[21],44.9 nM
same,potency estimated from few doses,[22],104 nM

# Reference: PMC11062922 (Nature Chemical Biology, 2023)
